Most compounds without a hit are left out; they make up all but 9.4% or so of the library.
SARS PLpro yeast – inhibitors of SARS-CoV papain-like protease in yeast. Potency, µM (titrated, usually from 32.9 µM), for the others: top-dose activity, positive = growth rescue, actives largely listed as activators. 330,000 tested, 0.19% active. S. cerevisiae expressing SARS-CoV PLpro, growth rescue. AID 485353; calls by dose curve; also: 0% is about no effect; nearly all actives have a fitted effect of over 55% in size
AMA1 RON2 block – inhibitors of Plasmodium falciparum AMA1-RON2 interaction; 360,000 tested, 0.2% active; AlphaScreen AMA1-biotinylated RON2 peptide binding; Potency, µM (highest dose often 58.2 µM), inactives show at the top dose activity change, negative = inhibition, actives largely listed as inhibitors; AID 720542;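 also: 0% = vehicle wells and -100% = peptide control; nearly all actives have a fitted effect of over 45% in size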
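AMA1 (3D7) with his tag at 25 nM final met compounds first, then biotinylated RON2 peptide at 25 nM; detection used donor plus acceptor beads, 10 µg/mL apiece, read by AlphaScreen after 30 min at room temperature.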
Pf growth 96h – P. falciparum growth inhibition at 96 hours | P. falciparum luciferase reporter growth, 96 h | 320,000 tested, 6.9% active | Potency, µM (top dose mostly 28.7 µM), for inactives: at the highest dose activity change, negative = inhibition, usual class: inhibitors | AID 504834; also: % is scaled to controls: 0 for no effect and ±100 for the full control effect
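P. falciparum expressing integrated firefly luciferase grown in erythrocytes (2% hematocrit, 0.05% parasitemia final) with compounds for 96 hours at 37 C, 5% CO2. Growth inhibition read as loss of luminescence after adding luciferase detection reagent.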
Pf growth 48h – inhibits P. falciparum growth in the first generation, 48 h. P. falciparum luciferase growth in erythrocytes, 48 h. Potency, µM (highest dose often 28.7 µM), for the others: top-dose activity change, negative = inhibition, hits mostly inhibitors. 310,000 tested, 5.9% active. AID 504832; also: % is scaled to controls: 0 for no effect and ±100 for the full control effect
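Firefly luciferase activity from engineered P. falciparum reports growth; inhibitors lower the luminescent signal. Cultures contained 2% hematocrit erythrocytes at 0.1% final parasitemia.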
Numbers without * were called inactive; u = inconclusive; x = no result given; [ ] = remark or other dose. Unless noted, calls follow the shape of the dose curve; as a rule, active = well fitted curve in the direction sought with a large enough effect; inconclusive = small, poorly fitted or top-dose-only effect, or another doubt; inactive = no such curve, though single readings can be large; an effect the other way counts as inactive or inconclusive. Potency is read from the fitted curve at half-maximal effect.

SMILES | SARS PLpro yeast | AMA1 RON2 block | Pf growth 96h | Pf growth 48h
O=C(COc1cccc(F)c1)NNC(=O)Cc1ccc(S(=O)(=O)N2CCOCC2)s1 | 5% | 120% | u | u
CC(C)Sc1cc(N2CCCC2)nc(-c2ccc(F)cc2)n1 | 3% | 9% | u | 13µM*
COCCCn1[nH]c2c3c(ccc2c1=O)C(=O)c1ccccc1C3=O | 0% | -6% | x | 12µM*
CC(=O)OCC(=O)[C@@]12OC3(CCCC3)OC1CC1C3CCC4=CC(=O)C=C[C@@]4(C)[C@]3(F)C(O)C[C@]12C (stereo partly drawn) | x | x | 9.5µM* | 15µM*
Cc1ccn(CCC(=O)N2CCCC(N3CCN(c4ccccc4C)CC3)C2)n1 (stereo not drawn) | x | 3% | x | x
Cn1c(=O)c2c(ncn2CCN(CCO)Cc2ccccc2)n(C)c1=O | 2% | -12% | 7.4µM* | 7%
O=C(Nc1ccc(Cl)cc1)c1ccco1 | -6% | -5% | 5.2µM* | 131%
COc1ccc(-c2cc(C(F)(F)F)nc(N3CCOCC3)n2)cc1OC | -2% | 12% | u | u
Cc1cccn2c(=O)c3cc(C(=O)NC(C)c4ccccc4)c(=N)n(CCCn4ccnc4)c3nc12 (stereo not drawn) | -1% | -4% | 0.41µM* | 0.41µM*
CCOCCCn1c(C)nc2c[n+](CC(=O)c3ccc4ccccc4c3)cc(Br)c21 | 1% | -23% | u | u
c1ccc(C[C@H]2CN=C(Nc3ccccc3)N2CCCC2CCCCC2)cc1 | 10% | 17% | x | x
CCN1C(=O)/C(=C\c2ccc(F)cc2)N=C1SCC(=O)NCc1ccco1 | 4% | 11% | 12% | 15%
O=C(Nc1ccccc1)N1CCCN(c2ccc(C(F)(F)F)cn2)CC1 | -1% | -4% | -6% | u
CC1=C(C(=O)N2CCCCCC2)CC(CC(=O)NC2CCCC2)C(=O)N1Cc1ccc(F)cc1 (stereo not drawn) | x | -1% | x | x
CCCCC(c1nnnn1CS(=O)(=O)c1ccc(C)cc1)N1CCN(C)CC1 (stereo not drawn) | -1% | 18% | -4% | u
COc1cc(C(CCN2CCCC(C)C2)c2c(OC)cc(OC)c3c(-c4ccccc4)cc(=O)oc23)cc(OC)c1OC (stereo not drawn) | -1% | -17% | 2.9µM* | 7.4µM*
N#Cc1c(-c2ccc(Br)cc2)cc(-c2cccnc2)nc1N | 17% | 36% | 39% | 11%
Cc1ccc(Cn2c(=N)n(CC(O)COc3ccccc3)c3ccccc32)cc1 (stereo not drawn) | -1% | 6% | 1.7µM* | x
O=C(Nc1ccc(Cc2ccc(NC(=O)N3CCOCC3)cc2)cc1)N1CCOCC1 | 2% | 2% | 4.1µM* | u
CCOC(=O)C1=C(C)N(CCCCCC(=O)O)C(=O)NC1c1ccc([N+](=O)[O-])cc1 (stereo not drawn) | 7% | 3% | u | -1%
CCC(=O)Nc1ccc(NC(=S)Nc2ccccc2)cc1 | -6% | 8%[11.6 µM] | 12µM* | 26%
O=C(CSc1nnc(Cc2ccccc2)o1)c1ccccc1 | 0% | 24% | u | 26%
COc1ccc(C(CNC(=O)c2cc(S(=O)(=O)N3CCCC3)ccc2Cl)N2CCCC2)cc1 (stereo not drawn) | -1% | -2% | 9.3µM* | u
COc1ccc(NC(=O)C(CC(=O)O)Cc2ccccc2)cc1 (stereo not drawn) | 6% | 7% | 7.4µM* | 4%
Cc1cc(C)c2c(c1)C(=O)/C(=C/c1ccc(C(=O)O)cc1)CC2 | -1% | -5% | u | 36%
SMILES | SARS PLpro yeast | AMA1 RON2 block | Pf growth 96h | Pf growth 48h
O=C(CNC(=S)NC(=O)c1ccccc1Br)c1ccccc1 | 2% | -8% | 9% | 15%
CCOC(=O)c1sc2nc(SCC(=O)NCc3ccco3)n(Cc3ccccc3)c(=O)c2c1C | 9% | -3% | 78% | -7%
O=C(c1ccc(Cl)c(S(=O)(=O)N2CCOCC2)c1)N1CCN(c2ccccc2F)CC1 | -2% | -2% | u | -15%
O=S(=O)(Nc1ccc(Cl)c(C(F)(F)F)c1)c1cnc[nH]1 | 2% | -8% | 14% | 9%
O=C(Nc1cccc(F)c1)C1CCCN(S(=O)(=O)c2cccc3cccnc23)C1 (stereo not drawn) | -1% | 1% | u | 9.3µM*
CCOc1ccc(CN2CCN(S(=O)(=O)c3ccc(NC(C)=O)cc3)CC2)cc1OC | 1% | u | -17% | u
COc1ccc([N+](=O)[O-])cc1NCC(=O)Nc1cc(S(=O)(=O)N2CCCCC2)ccc1C | -2% | -4% | u | 12µM*
Brc1ccc(CNc2nc3ccccc3n2CCN2CCCCC2)cc1 | -1% | -7% | 13µM* | u
Cc1ccc(-c2nnc(Nc3ccc(C(=O)N(C)C)cc3)c3ccccc23)cc1S(=O)(=O)NC(C)(C)CO | 0% | 1% | u | 2.3µM*
COc1ccc2[nH]c(=O)c(CN(CC3CCCO3)C(=S)Nc3ccccc3)cc2c1 (stereo not drawn) | -1% | -3% | 256% | 18%
COCCn1c(N)c(N(Cc2ccccc2)C(=O)c2ccc3ccccc3c2)c(=O)[nH]c1=O | -4% | 1% | u | 10µM*
COc1ccc(OCC(O)Cn2ccnc2C)cc1 (stereo not drawn) | 12% | 16% | u | 9%
COc1ccc(-c2[nH]ncc2CN2CCN(Cc3cccs3)CC2)cc1F | 0% | 0% | u | u
NC(c1ccccc1)c1csc(Nc2ccccn2)n1 (stereo not drawn) | x | -3% | x | x
COCCN(C(=O)CCC(=O)Nc1cc(C)on1)C(C(=O)NC(C)(C)C)c1ccc(OC)cc1 (stereo not drawn) | 1% | -10% | -6% | -1%
COc1ccccc1Cn1c(SCC(=O)C(C)(C)C)nc2cc(C(=O)N3CCC4(CC3)OCCO4)ccc2c1=O | 0% | x | u | 5.9µM*
CCOc1cc(/C=C/C(=O)c2ccc(OC)c(CN3CCOCC3)c2)cc(Br)c1O | 1% | -12% | 9.3µM* | 13µM*
O=C(CN1CCN(Cc2ccc(F)cc2)CC1)Nc1nc2ccccc2s1 | -6% | 4% | u | -20%
COc1ccc(C(c2nnnn2C2CCCCC2)N2CCN(c3ccccc3)CC2)cc1 (stereo not drawn) | -17% | x | 157% | 10µM*
C/C(=N\NC(=O)c1ccccc1F)c1cccc(NC(=O)c2ccc(C)cc2)c1 | -5% | -4% | 5.2µM* | 69%
CCn1cc(C=C2C(=O)NC(=O)NC2=O)c2ccccc21 | 2% | -18% | 11% | -7%
COc1ccc(-c2nnn(Cc3ccccc3)n2)cc1 | 2% | -3% | 13µM* | 42%
